# In PubChem BioAssay AID651724 (National Center for Advancing Translational Sciences (NCATS), 2012):
# Screen size: about 340,000 compounds; about 1,700 (0.5%) were called active. Inconclusive results (about 2%) are left out. Cut-off read from the data, not from the text of the source: active = activity change below about -65%; inconclusive = mostly about -30% to -63%; inactive = weaker than that. This excerpt belongs to a sample that is enriched for actives.
# System: CtBP / adenovirus E1A interaction (AlphaScreen)
# Assay: qHTS Assay for Inhibitors of the CtBP/E1A Interaction
# Conditions: AlphaScreen GST-E1A/His-CtBP binding, 1536-well; hits give low values
# From the text: Carboxyl-terminal binding protein (CtBP) is a co-repressor for many transcription factors. […] Our studies have shown that CtBP is overexpressed in multiple human cancers, including lung, breast, and head and neck cancers. In particular, it is over-expressed in 50% of primary lung cancer and 90% of metastatic lesions. CtBP suppresses epithelial-specific genes as well as genes critical for apoptosis, providing the underlying molecular mechanism for its role in tumorigenesis. […] Based on the above data, we hypothesize that 1) CtBP suppresses the pro-apoptotic and epithelial genes, therefore overexpressed CtBP in human cancer cells increases EMT and cancer survival; 2) decreasing CtBP's function represents a targeted therapy for lung cancer and potentially multiple cancer types. As a co-repressor, CtBP binds to E1A and other transcription factors through a conserved peptide motif to carry out its action. Inhibiting this interaction using small molecules can potentially serve as effective cancer therapeutics.
# To this end, we have developed a homogenous AlphaScreen assay targeting the CtBP/E1A interaction. We performed a large scale HTS of the Molecular Libraries Small Molecule Repository (MLSMR) to identify inhibitors of the CtBP/E1A interaction as potential anti-cancer therapeutics. Compounds identified can also be used as chemical probes to better understand the biological functions of CtBP.
# NIH Chemical Genomics Center [NCGC]
# NIH Molecular Libraries Probe Centers Network [MLPCN]
# Assay Submitter (PI): Rui Zhao, University of Colorado Denver
# The first step of the 5uL AlphaScreen assay is to dispense assay buffer (50 mM Tris, pH 8.0, 300 mM NaCl, 0.05% BSA, 0.02% Tween 20, 1 mM TCEP) into a Greiner 1536 white solid bottom microtiter plate (789175-F). Five microliters is added to Column 1, 4 uL is added to Column 2 and 3 uL is added to Columns 3 through 48. A 5X protein solution (125 nM GST-E1A protein + 125 nM His-tagged CtBP protein) is mixed and 1 uL is dispensed to Columns 3-48. Using a 1536 pintool, 23 nL of compound is transferred to the assay plate and the plate is incubated with a lid at 37 deg C in the dark for two hours. A solution of 5X AlphaScreen beads is mixed (50 ug/mL Glutathione linked donor beads + Nickel chelated acceptor beads) and 1 uL is dispensed to Columns 2-48. The assay plate is incubated for one hour, with a lid, at 37 deg C in the dark. The plate is read using a Perkin Elmer Envision using an AlphaScreen protocol.
# % is set by controls: 0 for no effect and ±100 for the full control effect.
row,Structure (SMILES),activity change
1,O=C(NCC1=C(c2ccc3ccccc3c2)C[C@@H]2CC[C@H]1N2Cc1ccco1)c1cccs1,-23.4% (inactive)
2,CC(C)c1ccc(-n2c(O)c(/C=N/N3CCOCC3)c(=O)[nH]c2=S)cc1,-2.7% (inactive)
3,CCC(C)n1c(O)c(/C=N/Nc2nc3c(c(=O)n(C)c(=O)n3C)n2C)c(=O)[nH]c1=S (stereo not given),-83.2% (active)
4,COc1cccc(C(c2nnnn2-c2ccc3c(c2)OCCO3)N2CCC3(CC2)C(=O)NCN3c2ccccc2)c1OC (stereo not given),-13% (inactive)
5,O=c1[nH]c(=S)n(C2CC2)c(O)c1/C=N/N1CCOCC1,-2.5% (inactive)
6,O=C(N/N=C/c1c(O)n(Cc2ccccc2)c(=O)[nH]c1=O)c1ccccc1,-72.7% (active)
7,COc1ccc(-n2nnnc2C(c2cccc3ccccc23)N2CCC(n3c(=O)[nH]c4ccccc43)CC2)cc1 (stereo not given),-14.3% (inactive)
8,COC(=O)C[C@H]1CC[C@H]2NC[C@@H](O)COC[C@@H]2O1,-7.3% (inactive)
9,Cc1cccc(-n2c(O)c(/C=N/N3CCOCC3)c(=O)[nH]c2=S)c1,9.2% (inactive)
10,CCOC(=O)[C@]12Cc3cc(OC)ccc3[C@H]1N(C(C)C)C(=O)c1ccccc12,-1.62% (inactive)
11,O=c1[nH]c2ccccc2n1C1CCN(C(c2ccnc3ccccc23)c2nnnn2Cc2ccccc2)CC1 (stereo not given),-7.28% (inactive)
12,COC(=O)C1=C(c2ccc(OCc3ccccc3)cc2)C[C@@H]2CC[C@H]1N2C(=O)NCc1ccc(Cl)cc1,0.0513% (inactive)
13,O=c1[nH]c2ccccc2n1C1CCN(C(c2ccccc2)c2nnnn2Cc2ccccc2)CC1 (stereo not given),-12.7% (inactive)
14,O=C(N/N=C/c1c(O)n(C2CC2)c(=S)[nH]c1=O)c1ccccc1Cl,-92.7% (active)
15,CCCCC(=O)N/N=C/c1c(O)n(CCC2=CCCCC2)c(=O)[nH]c1=O,-82.9% (active)
16,COc1ccc(CCn2c(O)c(C=NC3CC3)c(=O)[nH]c2=O)cc1OC,-7.4% (inactive)
17,COc1ccccc1-n1c(O)c(C=NC2CC2)c(=O)[nH]c1=O,7.53% (inactive)
18,CCOC(=O)[C@]12Cc3ccccc3[C@H]1N(C1CCCCC1)C(=O)c1cc(OC)ccc12,-16.5% (inactive)
19,O=c1[nH]c(=O)n(Cc2ccccc2)c(O)c1/C=N/Nc1c(F)c(F)c(F)c(F)c1F,4.41% (inactive)
20,CC/C(=N\NC(=O)c1ccccc1O)c1c(O)n(Cc2ccccc2)c(=O)[nH]c1=O,-5.73% (inactive)
21,O=C(N/N=C/c1c(O)n(C2CC2)c(=S)[nH]c1=O)c1ccccc1,-92.7% (active)
22,O=C1NCN(c2ccccc2)C12CCN(C(c1cccs1)c1nnnn1C1CCCCC1)CC2 (stereo not given),-7.02% (inactive)
23,CC(=CCOc1ccc2ccc(=O)oc2c1)C1=CC(=O)C(C)(C)O1,1.99% (inactive)
24,O=c1[nH]c(=O)n(CCc2ccc(F)cc2)c(O)c1/C=N/N1CCCCC1,-1.47% (inactive)
25,COC(=O)CN(CCCl)P1(=O)OCCCN1CCCl (stereo not given),2.9% (inactive)
